The campaign covered roughly 220,000 compounds. About 16,000 (7.3%) were called active. Entries that show only a call come without a potency. Inconclusive results (about 25%) are left out. The sample holds actives, similar compounds and a random draw of the others, so the mix is not that of the screen. Calls follow the shape of the dose curve; as a rule, active = well fitted inhibition curve with a large enough effect (not every such curve was filed as active); inconclusive = small, poorly fitted or top-dose-only effect, or another doubt; inactive = no such curve, though single readings can be large or run the other way.
Target: Aldehyde dehydrogenase 1A1 (Homo sapiens) (UniProt P00352)
Test: qHTS Assay for Inhibitors of Aldehyde Dehydrogenase 1 (ALDH1A1)
Details: Purified ALDH1A1, NADH fluorescence, propionaldehyde substrate; series mostly up to 75.3 µM
Potency is read from the fitted curve at half-maximal effect.

Chain of Aldehyde dehydrogenase 1A1 (Homo sapiens) (P00352 whole entry, looked up): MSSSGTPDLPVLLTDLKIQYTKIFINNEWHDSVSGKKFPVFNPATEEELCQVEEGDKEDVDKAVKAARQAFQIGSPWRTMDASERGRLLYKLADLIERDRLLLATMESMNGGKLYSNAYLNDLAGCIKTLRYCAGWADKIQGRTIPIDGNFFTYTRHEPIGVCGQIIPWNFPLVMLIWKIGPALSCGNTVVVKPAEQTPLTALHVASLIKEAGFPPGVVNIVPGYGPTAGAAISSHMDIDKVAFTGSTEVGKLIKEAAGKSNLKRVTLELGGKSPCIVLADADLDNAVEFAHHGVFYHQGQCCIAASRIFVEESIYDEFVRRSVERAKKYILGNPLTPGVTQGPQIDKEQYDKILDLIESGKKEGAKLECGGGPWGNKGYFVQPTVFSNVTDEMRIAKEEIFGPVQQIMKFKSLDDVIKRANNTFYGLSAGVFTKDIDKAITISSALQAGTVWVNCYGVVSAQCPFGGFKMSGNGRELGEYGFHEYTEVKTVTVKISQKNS

Structure (SMILES)	Potency
O=C(CC1CCCCC1)NCc1ccco1	inactive
Cc1ccc(CN2CCN(Cc3cn(C)nc3-c3ccccc3)CC2CCO)o1 (stereo unspecified)	inactive
Cc1ccc(C)n1NC(=O)c1ccc([N+](=O)[O-])cc1	inactive
COc1ccc(CCNC(=O)CSc2nnc3ccc(-c4ccncc4)nn23)cc1	inactive
CC1CCCN(C(=O)c2ccc3c(c2)C(=O)N(CCC2=CCCCC2)C3=O)C1 (stereo unspecified)	0.501 µM (active)
CC(C)CNC(=O)C(=O)Nc1ccc(N(C)C)cc1	inactive
COc1ccccc1NC(=O)c1ccc(C)s1	inactive
Nc1ccc(Cl)c(S(=O)(=O)Nc2ccccc2Cl)c1	inactive
O=C(CN1C(=O)/C(=C\c2ccccc2F)SC1=S)Nc1nc2ccccc2s1	inactive
O=C(OCc1ccc([N+](=O)[O-])cc1)c1ccccn1	inactive
CC1=C(/C=C/C(C)=C/C=C/C(C)=C/C=C/C=C(C)/C=C/C=C(C)/C=C/C(=O)[C@]2(C)C[C@@H](O)CC2(C)C)C(C)(C)C[C@H](O)C1	inactive
COc1cccc(C2/C(=C(/O)c3ccncc3)C(=O)C(=O)N2CCCN(C)C)c1 (stereo unspecified)	inactive
Cc1cccc(C)c1NC(=O)C1(C)c2cccc[n+]2CC(=O)N1Cc1cccs1 (stereo unspecified)	inactive
CCCn1c(SCC(N)=O)nnc1C(C)C	inactive
Cc1ccc(Cl)cc1-c1ccc(/C=N/n2cnnc2)o1	inactive
Cc1cccc(C)c1OCC(=O)NC(Cc1c[nH]c2ccccc12)C(=O)O (stereo unspecified)	inactive
CN(C(=O)CC(NC(=O)c1ccccc1)(c1ccccc1)c1ccccc1)c1ccccc1	inactive
CCCCC(=O)Nc1ccc2c(c1)OCCO2	inactive
COc1cc(OC)cc(-c2nc(=S)n3ccsc3n2)c1	inactive
C=CCNC(=S)NNc1ncnc2sc3c(c12)CC(C)(C)OC3	1.41 µM (active)
O=C(c1cccs1)C1C(c2ccc(Br)cc2)NC(=S)NC1(O)C(F)(F)F (stereo unspecified)	3.16 µM (active)
CC(Sc1nnnn1C)C(=O)NC(=O)NC1CCCCC1 (stereo unspecified)	inactive

Structure (SMILES)	Potency
CCCCN1C(=O)c2ccc(C(=O)Nc3ccc(S(=O)(=O)N(C)C)cc3)cc2C1=O	1.78 µM (active)
Cc1cccc(NC(=S)N2CCC(O)CC2)c1C	inactive
Cc1ccc(SCCC(=O)Nc2cc(C)on2)cc1	inactive
CCn1c(SCC(=O)N/N=C/C=C/c2ccccc2[N+](=O)[O-])nnc1-c1ccccc1	7.94 µM (active)
Cn1c(CO)cnc1SCc1ccccc1	inactive
Cc1ccccc1-c1n[nH]c(=S)n1/N=C/c1ccc(-c2ccccc2Br)o1	14.1 µM (active)
Cc1ccc(C)c(OCC(=O)N2CCN(C(=O)c3ccco3)CC2)c1	inactive
CCOC(=O)c1ccc(NC(=S)Nc2cc(C)cc(C)n2)cc1	inactive
COc1cc(COCC(O)CN2CCN(Cc3ccc4c(c3)OCO4)CC2)cc(OC)c1OC (stereo unspecified)	inactive
CC(C)C1N=C2c3ccccc3N=C(SCC(=O)c3ccc(O)c(O)c3)N2C1=O (stereo unspecified)	0.631 µM (active)
CCOC(=O)C1=C(CC)OC(N)=C(C#N)C1c1ccc(F)cc1F (stereo unspecified)	inactive
COc1ccc(C(=O)Nc2c(N)nc(SCC(=O)N3CCC(C)CC3)[nH]c2=O)cc1OC	inactive
Cc1cccc(NC(=O)CSc2nc3c(c(=O)[nH]2)CCCC3)c1C	inactive
COCCC(=O)Nc1ccc2c(c1)CN(C(=O)CCOC)CC2	inactive
Cc1ccc(Nc2nc(-c3sc(NC(=O)c4ccccc4)nc3C)cs2)cc1	20 µM (active)
CN1CCN(CC(=O)C23CC4CC(CC(C4)C2)C3)CC1	20 µM (active)
COc1ccc(N2C(=O)CC(SC(C)C)C2=O)cc1 (stereo unspecified)	inactive
COC(=O)c1ccc(/C=N/N2C(C)CCCC2C)cc1 (stereo unspecified)	inactive
O=C(COC(=O)c1ccc2c(c1)OCCO2)NCc1ccccc1	inactive
O=C(COC(=O)c1ccc(Cl)nc1)NCc1cccs1	8.91 µM (active)
Clc1ccc(CSc2nnc3c(n2)[nH]c2ccccc23)cc1	inactive
COc1ccc(CNC(=O)C2CCN(S(C)(=O)=O)CC2)cc1	inactive

Structure (SMILES)	Potency
O=C(Nc1ccc(Cl)cc1)Nc1ccc(Oc2cccnc2)nc1	inactive
COCC(=O)Nc1nnc(COc2ccccc2)s1	inactive
CC(C)(C)c1cc(NC(=O)NN2CCOCC2)nn1-c1c(Cl)cc(Cl)cc1Cl	inactive
Cc1cc(=O)oc(C)c1C(=O)NCCN(C)Cc1ccccc1	inactive
C=CC1(C)CC(=O)C2(O)C(C)(O1)C(OC(C)=O)C(O)C1C(C)(C)CCC(O)C12C (stereo unspecified)	inactive
CC(C)(C)NC(=O)CN1CCC(NC(=O)C23CC4CC(CC(C4)C2)C3)CC1	inactive
COc1ccc(S(=O)(=O)N2CCCCC2)cc1Br	inactive
COc1cccc(NCCC(=O)c2cccc([N+](=O)[O-])c2)c1	0.224 µM (active)
CCOC(=O)N1CCN(Cc2nc(Cc3cccc(C(F)(F)F)c3)no2)CC1	inactive
CCc1nc(C)cn1S(=O)(=O)c1cc([N+](=O)[O-])ccc1Cl	7.94 µM (active)
CCCCN(C(=O)c1ccc(OC(F)(F)F)cc1)c1c(N)n(CCC)c(=O)[nH]c1=O	inactive
CCOC(=O)c1c(C)[nH]c2c1-c1ccccc1C(=O)C2=O	inactive
O=C(N/N=C/c1coc2ccccc2c1=O)c1cc2ccccc2o1	10 µM (active)
COc1ccc(C(=O)NNC(=O)c2cnccn2)cc1[N+](=O)[O-]	inactive
C=C(C)Cn1c(N2CCN(CC)CC2)nc2c1c(=O)[nH]c(=O)n2C	inactive
Cc1ccc(NC(=O)c2ccccn2)cc1S(=O)(=O)N1CCOCC1	inactive
Cc1ccc(-c2csc(NC(=O)c3cnccn3)n2)cc1C	inactive
O=C(NC1CC1)C1CCCN(C(=O)NC2CCCCC2)C1 (stereo unspecified)	inactive
COC(=O)C1=C(C)Nc2ncnn2C1c1ccco1 (stereo unspecified)	inactive
O=C(N/N=C/c1ccc([N+](=O)[O-])cc1)C(=O)N1CCCC1	inactive
COc1cccc(OC)c1C(=O)Nc1ccc(Cc2ccncc2)cc1	inactive
O=C(NCc1ccccc1Cl)C1CCCO1 (stereo unspecified)	inactive

Structure (SMILES)	Potency
NS(=O)(=O)c1ccc(NC(=S)NC(=O)c2cccc(Br)c2)cc1	25.1 µM (active)
CCOC(=O)C1=C(C)c2ccccc2OC1C(=O)OCC (stereo unspecified)	inactive
c1ccc2sc(NN=C3CCCC3)nc2c1	inactive
COc1ccc(C2c3[nH]c4ccccc4c3CCN2CCCn2cccn2)cc1C (stereo unspecified)	inactive
CCc1ccccc1N1C(=O)C2C3CC(=O)C(c4ccccc43)C2C1=O (stereo unspecified)	inactive
C=CCNC(=O)/C(=C\c1cccc([N+](=O)[O-])c1)NC(=O)c1ccccc1	inactive
Cc1cc(C)cc(OCC(=O)Nc2nc3ccc([N+](=O)[O-])cc3s2)c1	inactive
Cc1ccc(NC(=O)C(=O)NCc2ccco2)c(C)c1	inactive
O=C(CN1C(=O)COc2ccccc21)Nc1ccc(F)cc1	22.4 µM (active)
CC(C)(C)NC(=O)C(=O)NN=C1CCCCCCC1	inactive
O=C1CSC(c2ccccc2)N1c1nc(-c2ccc(Cl)cc2Cl)cs1 (stereo unspecified)	inactive
Cc1cc(=O)oc2c1c(C)nn2-c1ccc(Cl)cc1	inactive
COCCn1c(CN2CCC(Cc3ccccc3)CC2)nc2c1c(=O)n(C)c(=O)n2C	inactive
O=c1cc(O)c(-c2cccc(C(F)(F)F)c2)c(Cl)[nH]1	inactive
CC(=O)N/N=C/c1cc2c(cc1[N+](=O)[O-])OCO2	inactive
COc1ccc(NC(=S)Nc2ccccc2Cl)cn1	inactive
COC(=O)c1cc(=O)n(-c2c(Cl)cc(C(F)(F)F)cc2Cl)[nH]1	inactive
Cc1ccc(S(=O)(=O)NCC(=O)OCC(=O)N2CCc3ccccc32)cc1	inactive
CCN(CC)C(=O)Cn1cc(S(=O)(=O)CC(=O)NCc2ccc3c(c2)OCO3)c2ccccc21	inactive
COc1ccc(CCCc2nnc(SCc3nc4ccccc4c(=O)[nH]3)n2C)cc1	inactive
O=C(CN(Cc1ccccc1)C(=O)c1ccc2c(c1)OCCO2)NCc1ccc2c(c1)OCO2	0.631 µM (active)
Cc1nc2ccccc2c2oc(C(=O)NCC3CCCO3)cc12 (stereo unspecified)	14.1 µM (active)

Structure (SMILES)	Potency
CSC1=N/C(=C\c2ccc3c(c2)OCO3)C(=O)S1	inactive
Cc1c(NC(=S)NCc2ccc(F)cc2)cccc1[N+](=O)[O-]	31.6 µM (active)
CC1Cc2ccccc2N1C(=O)CSc1nc2ccccc2o1 (stereo unspecified)	inactive
CC1CC(C)(C)NC(=S)N1CCC(=O)N1CCN(Cc2ccccc2)CC1 (stereo unspecified)	inactive
Nc1ccc(C(=O)NCc2ccccc2)cc1	inactive
CCCc1cc(-c2n[nH]c(=S)n2Cc2ccccc2)cs1	7.94 µM (active)
Cc1noc(C)c1S(=O)(=O)N(C)Cc1ccccc1	inactive
CCc1ccc2c(c1)C(c1ccc([N+](=O)[O-])cc1)=NNC(c1ccccc1)=N2	inactive
CC(=O)c1ccc(-c2nnc(CCC(=O)N(C)Cc3cnc4ccccn34)o2)s1	inactive
O=C(CSc1nnc(-c2ccc(NS(=O)(=O)c3ccccc3)cc2)o1)NCC1CCCO1 (stereo unspecified)	inactive
O=C(N/N=C/c1sc(N2CCCCC2)nc1-c1cccs1)c1cccnc1	31.6 µM (active)
Cc1nc2cnc(Nc3ccccc3)nc2n(Cc2ccc(F)cc2)c1=O	inactive
Cc1ccc(N(C(=O)c2ccc(S(=O)(=O)N(C)C)cc2)C2C=CS(=O)(=O)C2)cc1 (stereo unspecified)	inactive
Fc1cc(F)c2nc(N3CCOCC3)sc2c1	inactive
CC(NC(=O)Nc1ccc2c(c1)OCO2)c1ccncc1 (stereo unspecified)	inactive
Cc1ccc(C(=O)NCCNC(=O)c2ccccc2)cc1	inactive
Cc1ccc(S(=O)(=O)/N=C(\N)c2ccc(F)cc2)cc1	inactive
COc1ccc(-c2nc3c(c4c2C[C@H](c2ccccc2)OC4)CN(C(=O)C2CC2)CC3)c(C)c1	0.398 µM (active)

— PubChem BioAssay AID1030 (National Center for Advancing Translational Sciences (NCATS), 2008)
